Results on 40 molecules are retold here after PubChem BioAssay (Tox21).

Where “and” joins values, the source holds several entries; their conditions need not be identical. Identical values can stand only once. Results filed as inconclusive are left out. A number with no mark means an inactive call. Calls of active or inactive are those of the source. Calls follow the shape of the dose curve; as a rule, active = well fitted cell-killing curve with a large enough effect in the repeat runs; inconclusive = weak or mixed curves, or effect the other way; inactive = no such curve, though single readings can be large or run the other way.
% is scaled to controls: 0 for no effect and ±100 for the full control effect; potency is read from the fitted curve at half-maximal effect.

The test can be described thus: qHTS assay for identifying genotoxic compounds that show differential cytotoxicity against isogenic chicken DT40 cell lines with known DNA damage response pathways - wild type cell line (AID 743012). Also: nearly all actives have a fitted effect of over 60% in size. The conditions noted are these: DT40 wild type chicken cells viability, CellTiter-Glo, 40 h; series mostly up to 68.4 µM; activity change, negative = cytotoxicity: at the top concentration. The source says:
U.S. Tox21 Program National Center for Advancing Translational Sciences [NCATS] NIH Chemical Genomics Center [NCGC] U.S. Environmental Protection Agency [EPA] National Institutes of Environmental Health Sciences [NIEHS] National Toxicology Program [NTP] U.S. Food and Drug Administration [FDA] Tox21 Assay Overview: DNA repair pathways play a critical role in cellular homeostasis by repairing DNA damage induced by endogenous processes and xenobiotics. Isogenic chicken DT40 cell lines deficient in different DNA repair pathways can be used to identify genotoxic compounds and aid in characterizing the nature of the DNA damage induced. Two DNA repair-deficient cell lines with disrupted genes, Rad54/Ku70 or Rev3, were used to screen the Tox21 10K compound library. Possible genotoxicity was based on the presence of a significant increase in cytotoxicity in one or more of the DNA repair-deficient cell lines compared to that observed in the parental DNA repair-proficient cell line. CellTiter Glo viability assay (Promega, Madison, WI) was used to measure cell viability in these cells after compound treatment. This assay includes the data from the wild type cell line.
Tox21 Assay Protocol Summary: 300 DT40 wild type cells in 5 uL/well were dispensed into white, solid-bottom 1536-well plates using a Multidrop Combi (ThermoFisher Scientific, Waltham, MA) dispenser. After the assay plates were incubated at 37 C/5% CO2 for approximately 0.5 hour, 23 nL of compounds dissolved in DMSO, positive controls or DMSO only was transferred into the assay plate by a pintool work station (Kalypsys, San Diego, CA). The assay plates were incubated at 37 C/5% CO2 for 40 hours. After 5 uL per well of CellTiter-Glo reagent was added into each well of the assay plates, the plates were incubated for 30 min at room temperature and the luminescence intensity of the plates was measured using a ViewLux (PerkinElmer, Shelton, CT) plate reader.
For `Clc1cc(Cl)cc(Cl)c1`, the “activity change, negative = cytotoxicity” value was 11.1%. Regarding `O=C(c1ccccc1O)c1ccccc1O`, the “activity change, negative = cytotoxicity” value is -0.02%.

`Nc1ccn([C@@H]2O[C@H](CO)[C@@H](O)C2(F)F)c(=O)n1`: the Potency was 15 nM (active). As to `CCCOC(=O)CC`, the “activity change, negative = cytotoxicity” value is 7.63%. Turning to `Cc1ccnc(NS(=O)(=O)c2ccc(N)cc2)n1`, the “activity change, negative = cytotoxicity” value was 14.2% [at 31.4 µM]. Turning to `COc1ccc2cc1Oc1cc3c(cc1OC)CC[N+](C)(C)[C@H]3Cc1ccc(cc1)Oc1c(OC)c(OC)cc3c1[C@@H](C2)[N+](C)(C)CC3`, the “activity change, negative = cytotoxicity” value was 14.5%. On the same count and under the same terms, the figure for `CCOC(=O)c1ccccc1` is -19.8%; for `CC(C)(N)C#N` it is 18.8% [at 95 µM]. As for `CCN(Cc1ccccc1)c1ccccc1`, the “activity change, negative = cytotoxicity” value was -10.5%. Same read-out and setting: the same measure for `Nc1ccncc1N`: 21.4%; for `NCCCC(N)(C(=O)O)C(F)F` (stereo not given): 4.32%; for `Cc1cccc(C)c1NC(=O)CC12CCCN1CCC2`: 1.5%. Still for that read-out and setting: the figure for `C[N+]1(C)CCCC(OC(=O)C(O)(c2ccccc2)c2ccccc2)C1` (stereo not given) is 0.614% [at 31.4 µM]. Turning to `Cc1nc2ccc(CN(C)c3ccc(C(=O)N[C@@H](CCC(=O)O)C(=O)O)s3)cc2c(=O)[nH]1`, the Potency is 3.8 nM (active) and 7.5 nM (active). The same measure, in the same setting: the figure for `CC(=O)O[C@@]12CO[C@@H]1C[C@H](O)[C@@]1(C)C(=O)[C@H](O)C3=C(C)[C@@H](OC(=O)[C@H](O)[C@@H](NC(=O)OC(C)(C)C)c4ccccc4)C[C@@](O)([C@@H](OC(=O)c4ccccc4)[C@H]21)C3(C)C` is 1.7 nM (active). As to `CC(CO)(CO)[N+](=O)[O-]`, the “activity change, negative = cytotoxicity” value was -5.31%. The same measure, in the same setting: the same measure for `NC(CCC(=O)O)C(=O)O` (stereo not given): -8.27%. On to `COC(=O)C1=C(C)NC(C)=C(C(=O)OC(C)C)C1c1cccc2nonc12` (stereo not given), for which the “activity change, negative = cytotoxicity” value was -24.4% [at 31.4 µM].

With `C=CCCCCCCCCC(=O)OCC`, the “activity change, negative = cytotoxicity” value is -2.89%. `CCOc1ccccc1OCC`: the “activity change, negative = cytotoxicity” value was -2.29%. Still for that read-out and setting: the figure for `O=Cc1cccc(Br)c1` is 0.566% [at 95 µM].

With `O=C(O)Cc1csc(-c2ccc(Cl)cc2)n1`, the “activity change, negative = cytotoxicity” value is 8.86%. Still for that read-out and setting: the figure for `CN1C(C)(C)CC(O)CC1(C)C` is 5.47%; for `CO[C@@]1(NC(=O)CSC[C@@H](N)C(=O)O)C(=O)N2C(C(=O)O)=C(CSc3nnnn3C)CS[C@@H]21` it is 0.464%.

Consider `CC(=O)C1CCCCC1=O` (stereo not given), for which the “activity change, negative = cytotoxicity” value is -1.68%. Turning to `CC(C)CC(C)(N)C#N` (stereo not given), the “activity change, negative = cytotoxicity” value was 13% [at 95 µM]. The same measure, in the same setting: the figure for `C=CCCC(=O)O` is 8.38%; for `C=CN1CCCCCC1=O` it is 4.01%. As for `CC1(C)[C@@H]2CC[C@@]1(C)[C@H](O)C2`, the “activity change, negative = cytotoxicity” value is 7.48%. As for `CCOc1ccc2nc(S(N)(=O)=O)sc2c1`, the “activity change, negative = cytotoxicity” value is -4.09%. The same measure, in the same setting: the figure for `CCCCCCCCCCOc1cc2c(=O)c(C(=O)OCC)c[nH]c2cc1OCC` is 9.3%; for `CCCCCCCC1CCCC1=O` (stereo not given) it is 4.93%; for `O=C1NC(=O)C2CC=CCC12` (stereo not given) it is 5.21%.

Turning to `CC(C)c1ccc2ncccc2c1`, the “activity change, negative = cytotoxicity” value was 0.758%. On the same count and under the same terms, the figure for `CC(C(=O)O)c1cccc(Oc2ccccc2)c1` (stereo not given) is 0.482% [at 31.4 µM]. With `CC1=NN(c2cccc(S(=O)(=O)O)c2)C(=O)C1`, the “activity change, negative = cytotoxicity” value was -4.2%.

Turning to `Cc1ccc(C(=O)c2ccccc2)cc1`, the Potency is 61100 nM (active). As for `COc1cc(C(=O)NCc2ccc(OCCN(C)C)cc2)cc(OC)c1OC`, the “activity change, negative = cytotoxicity” value was 13.6% [at 31.4 µM]. Same read-out and setting: the figure for `CN(C)CCN(C)CCN(C)C` is -15.1%. Regarding `CC(C)C1CCC(O)CC1` (stereo not given), the “activity change, negative = cytotoxicity” value is 4.36%.
